Structures are written as SMILES. “And” between values parts separate entries of the source, which are not always exact repeats. Equal values may be shown once. The source made the active and inactive calls. The calls were made as follows: active = hit-call score of the fitted dose curve at least 0.9, where 1 is the maximum; inactive = score below 0.9.

Drawing on PubChem BioAssay (EPA / NIEHS), this text covers outcome and AC50 for 40 compounds.

Apoptosis regulator Bcl-2 (Homo sapiens), sequence (P10415 whole entry, looked up): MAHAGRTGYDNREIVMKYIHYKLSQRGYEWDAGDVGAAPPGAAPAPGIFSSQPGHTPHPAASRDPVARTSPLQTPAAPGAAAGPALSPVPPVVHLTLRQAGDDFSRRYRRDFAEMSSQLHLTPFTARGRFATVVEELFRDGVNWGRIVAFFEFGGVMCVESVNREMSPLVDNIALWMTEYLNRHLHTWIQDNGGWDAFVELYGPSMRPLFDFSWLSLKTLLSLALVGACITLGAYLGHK

Read-out in this assay: Apoptosis regulator Bcl-2 (Homo sapiens) (UniProt P10415)
Briefly: LTEA_HepaRG_BCL2: Life Technologies and Expression Analysis (LTEA) Assay for Bcl-2 gene using HepaRG (AID 2283475).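 Also: BCL2 transcript by TaqMan qRT-PCR normalised to ACTB GAPDH and POLR2A.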 The conditions noted are these: mRNA level, 48 h; actives raise or lower the signal. As to the method: LTEA_HepaRG is a cell based, multiplexed-readout assay that uses HepaRG, a human liver cell line, with measurements taken at 48 hours after chemical dosing on a 96-well plate.LTEA_HepaRG_BCL2 is one of 102 assay component(s) measured in the LTEA HepaRG cell culture assay. It is a marker of Cell proliferation, survival, death.Data from the assay component LTEA_HepaRG_BCL2 was analyzed into 1 endpoint. This assay endpoint, LTEA_HepaRG_BCL2, was analyzed with bidirectional fitting relative to DMSO as the negative control and baseline of activity. Using a type of inducible reporter, measures of mRNA induction for gain or loss-of-signal activity can be used to understand regulation of transcription factor activity. To generalize the intended target to other relatable targets, this assay endpoint is annotated to the cell cycle intended target family, where the subfamily is Cell proliferation, survival, death.
A total of 1060 chemcials from the ToxCast library were tested in eight-point concentration-response experiments. Cell culture and cytotoxicity assays were conducted at Thermo Fisher Scientific's Custom Services facility (Madison, WI). A single lot of human HepaRG cells (Thermo Fisher Scientific, Frederick, MD) was used for the cell culture experiments. 96-well format collagen type I coated plates of human HepaRG cells were prepared using established methods. Briefly, cryopreserved HepaRG cells were thawed, plated at a density of approximately 100,000 cells/well in HepaRG Thaw, Plate, and General Purpose media (HPRG770, Thermo Fisher Scientific), and incubated for 48 hours. 0.5% DMSO was selected as vehicle control to balance the requisite need of DMSO in HepaRG cultures to maintain differentiation (for example, baseline metabolism, proportions of hepatocytes vs. cholangiocytes), while enabling further hepatic receptor pathway activation (for example, PXR and CAR) in response to chemical exposure. 48 hours after plating, the culture medium was replaced with HepaRG Serum-Free Incudtion Media. Cells were exposed to each test chemical in duplicate and maintained in CO2 incubators for another 48 hours. Chemical plates were thawed to room temperature and 200x concentrations of treatment groups were prepared. 8-point conentration-reponse curves were made with the highest exposure at 100 uM, followed by half-log dilutions, all in 0.5% DMSO. Each test plate contained variouse controls, induction positive controls (1mM phenobarbital), cytotoxicity positive controls ([…] aflatoxin B1), vehicle controls (0.5% DMSO), and total lysis controls (0.5% DMSO). Cell morphology images were taken using an Essen IncuCyte FLR automated microscope, with six 96-well plates imaged in about 24 minutes. Images were captured and exported and JPEG files. Spent culture media was transfered to black-well plates for the LDH assay, and remaining media was sorted at -80 C for later use. Cells were treated with RLT buffer and frozen until shipped for gene expression analysis. Total RNA was isolated from the cell suspension in 75 uL of Buffer RLT (Qiagen, Germantown, MD 20874) by Quintiles/Expression Analysis (Durham, NC) using a custom isolation procedure. Total RNA from each plate well was transferred to a preamplification plate. Fluidigm's 96.96 Dynamic ArrayTM (Fluidigm, Amsterdam, the Netherlands) technology was used for gene expression analyses by quantitative reverse transcription polymerase chain reaction (qRT-PCR, performed by Quintiles/Expression Analysis, Durham, NC)89. Standard TaqManTM Assays (Applied Biosystems/ThermoFisher Scientific, Foster City, CA) were used to assess the expression of 93 genes selected based on their selectivity and sensitivity to important hepatic receptors known to be modulated by environmental chemicals; importance in human hepatocyte functionality; and hepatotoxicity. […]
Take `CCC(C)(C)C(=O)OC1=C(c2ccc(Cl)cc2Cl)C(=O)OC12CCCCC2`: the call was inactive.
The same measure, in the same setting: the same measure for `O=C(NC(=O)c1c(F)cccc1F)Nc1ccc(OC(F)(F)C(F)OC(F)(F)F)c(Cl)c1` (stereo not given): “inactive”.
As for `CCOC1Oc2ccc(OS(C)(=O)=O)cc2C1(C)C` (stereo not given), the AC50 was 82.1 µM (active).
`O=C(O)C(F)(F)C(F)(F)C(F)(F)C(F)(F)C(F)(F)C(F)(F)C(F)(F)F`: the call was inactive.
Same read-out and setting: the entry for `CC(C)N(C(=O)COc1nnc(C(F)(F)F)s1)c1ccc(F)cc1` is “inactive”; for `O=[N+]([O-])c1c(Cl)c(Cl)c(Cl)c(Cl)c1Cl` it is “inactive”; for `O=C(O)CCCOc1ccc(Cl)cc1Cl` it is “inactive”.
`COc1nn(CSP(=S)(OC)OC)c(=O)s1`: the compound was classed as inactive.
Take `O=C(O)COc1ccc(Cl)cc1Cl`: the compound was called inactive.
Same read-out and setting: the entry for `CCC(C)(NC(=O)c1cc(Cl)c(C)c(Cl)c1)C(=O)CCl` (stereo not given) is “inactive”; for `CNC(=O)/C=C(\C)OP(=O)(OC)OC` it is “inactive”.
In the case of `N#CN`, the outcome was inactive.
On the same count and under the same terms, the same measure for `N#Cc1c(Cl)c(Cl)c(Cl)c(C#N)c1Cl`: “inactive”.
Consider `C[C@H]1[C@H](c2ccc(Cl)cc2)SC(=O)N1C(=O)NC1CCCCC1`, for which the AC50 was 76 µM (active).
As for `Clc1ccccc1-c1nnc(-c2ccccc2Cl)nn1`, the result was inactive.
In the case of `Cc1[nH]c(=O)n(C(C)(C)C)c(=O)c1Cl`, the call was inactive.
With `CCCN(CCOc1c(Cl)cc(Cl)cc1Cl)C(=O)n1ccnc1`, the AC50 was 28.9 µM (active).
Take `O=[N+]([O-])/N=C1\NCCN1Cc1ccc(Cl)nc1`: the call was inactive.
Same read-out and setting: the same measure for `CCN(CC)C(=O)SCc1ccc(Cl)cc1`: “inactive”.
For `OCCOc1ccccc1`, the compound was called inactive.
As to `CC[C@H](C)[C@H]1O[C@]2(C=C[C@@H]1C)C[C@@H]1C[C@@H](C/C=C(\C)[C@@H](O[C@H]3C[C@H](OC)[C@@H](O[C@H]4C[C@H](OC)[C@@H](O)[C@H](C)O4)[C@H](C)O3)[C@@H](C)/C=C/C=C3\CO[C@@H]4[C@H](O)C(C)=C[C@@H](C(=O)O1)[C@]34O)O2` (tested in a mixture with another compound), the AC50 was 9.08 µM (active).
For the compound `Oc1cc(Cl)ccc1Oc1ccc(Cl)cc1Cl`, the call was inactive.
As to `CNC(=O)Oc1ccccc1OC(C)C`, the result was inactive.
On to `COP(=S)(OC)Oc1ccc(SC)c(C)c1`, for which the compound was called inactive.
On to `CNC(=O)CSP(=S)(OC)OC`, for which the compound was called inactive.
In the case of `CCc1ccc(C(=O)NN(C(=O)c2cc(C)cc(C)c2)C(C)(C)C)cc1`, the compound was called inactive.
The same measure, in the same setting: the entry for `CCCN(CCC)c1c([N+](=O)[O-])cc(C(F)(F)F)cc1[N+](=O)[O-]` is “inactive”; for `CCC(C)Nc1c([N+](=O)[O-])cc(C(C)(C)C)cc1[N+](=O)[O-]` (stereo not given) it is “inactive”.
On the same count and under the same terms, the entry for `CNC(=O)Oc1cccc(N=CN(C)C)c1` is “inactive”; for `Oc1ccc(Cl)cc1Cc1ccccc1` it is “inactive”.
For `O=S(=O)(O)C(F)(F)C(F)(F)C(F)(F)C(F)(F)C(F)(F)C(F)(F)C(F)(F)C(F)(F)F`, the AC50 is 50 µM (active) and 65.5 µM (active) and 48 µM (active).
Same read-out and setting: the same measure for `CC1(c2ccc(Oc3ccccc3)cc2)OC(=O)N(Nc2ccccc2)C1=O` (stereo not given): 9.6 µM (active).
As for `CC1(C)C(C=C(Cl)Cl)C1C(=O)OC(C#N)c1ccc(F)c(Oc2ccccc2)c1` (stereo not given), the outcome was inactive.
For `COP(=S)(OC)Oc1ccc([N+](=O)[O-])cc1`, the outcome was inactive.
On the same count and under the same terms, the same measure for `CCOCN(C(=O)CCl)c1c(C)cccc1CC`: “inactive”.
For `CN1CSC(=S)N(C)C1`, the call was inactive.
On the same count and under the same terms, the same measure for `COP(=O)(OC)OC=C(Cl)Cl`: “inactive”; for `CC(C)(C)C(O)C(Oc1ccc(Cl)cc1)n1cncn1` (stereo not given): “inactive”; for `ClC1C(Cl)C(Cl)C(Cl)C(Cl)C1Cl` (stereo not given): “inactive”.
With `CC(C)OC(=O)Nc1cccc(Cl)c1`, the outcome was inactive.
